Assay [1] can be described thus: antimalarial activity against Dd2 strain (AID 2302;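 active = growth inhibition above 50% at the single 2 µM test dose, taken to imply half-maximal potency below 2 µM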;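 also: 0% = DMSO untreated growth and 100% = chloroquine plus artemisinin killed control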). The conditions noted are these: P. falciparum Dd2 in RBCs, LDH growth readout, 72 h; at 2 µM; active compounds read high.
Assay [2] in a line: HepG2 cytotoxicity, primary screen, cytotoxicity control for P. falciparum antimalarial project, cell-based, ATP luminescence (AID 2303;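 active = inhibition above 50%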;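 also: 0% = DMSO wells and 100% = digitonin-killed cells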). Conditions: HepG2 viability, 24-48 h, at 10 µM, active compounds read high.
The target of assay [3] is L-lactate dehydrogenase (Plasmodium falciparum (isolate CDC / Honduras)) (UniProt Q27743). Briefly: PfLDH activity inhibition – cell lysate, 3D7 strain, counter-screen for P. falciparum growth inhibition project (AID 2304).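 Also: 0% = vehicle and 100% = reference inhibitor.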 Conditions: P. falciparum 3D7 crude extract, LDH APAD/NBT absorbance; at 2 µM; active compounds read high.
L-lactate dehydrogenase (Plasmodium falciparum (isolate CDC / Honduras)), sequence (Q27743 whole entry, looked up): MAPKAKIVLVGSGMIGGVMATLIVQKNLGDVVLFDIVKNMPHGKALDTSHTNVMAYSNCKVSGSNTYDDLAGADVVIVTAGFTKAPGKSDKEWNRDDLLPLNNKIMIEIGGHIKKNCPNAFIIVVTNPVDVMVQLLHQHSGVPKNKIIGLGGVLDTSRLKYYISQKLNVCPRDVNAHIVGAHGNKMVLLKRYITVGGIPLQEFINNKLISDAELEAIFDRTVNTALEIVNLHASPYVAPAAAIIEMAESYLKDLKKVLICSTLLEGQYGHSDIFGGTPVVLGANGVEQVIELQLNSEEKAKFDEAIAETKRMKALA
Assay [4] can be described thus: inhibition of 3D7 malaria parasite growth – strain 3D7 (AID 2306).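 Also: 0% = DMSO wells and 100% = chloroquine plus artemisinin control wells.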 The conditions noted are these: P. falciparum 3D7 erythrocytic growth, LDH absorbance, 72 h; at 2 µM; active compounds read high.
Assay [5] concerns the target Calcium-dependent protein kinase 1 (Plasmodium falciparum (isolate 3D7)) (UniProt P62344). Briefly: PfCDPK1 kinase inhibitors, biochemical, TCAMS library (AID 1159585; cut-off not given, nearly all actives have IC50 up to about 0.98 µM;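 also: inhibitors leave more ATP so luminescence rises with inhibition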). Conditions: recombinant PfCDPK1, Kinase-Glo ATP depletion luminescence.
The target in assay [6] is Plasmodium falciparum protein kinase 6 (PK6, PF3D7_1337100) (UniProt Q8IDW1). Description: PfPK6 kinase inhibitors, biochemical, TCAMS library (AID 1159586). The conditions noted are these: recombinant PfPK6, Kinase-Glo ATP depletion luminescence.
Plasmodium falciparum protein kinase 6 (PK6, PF3D7_1337100), sequence (Q8IDW1 1-305): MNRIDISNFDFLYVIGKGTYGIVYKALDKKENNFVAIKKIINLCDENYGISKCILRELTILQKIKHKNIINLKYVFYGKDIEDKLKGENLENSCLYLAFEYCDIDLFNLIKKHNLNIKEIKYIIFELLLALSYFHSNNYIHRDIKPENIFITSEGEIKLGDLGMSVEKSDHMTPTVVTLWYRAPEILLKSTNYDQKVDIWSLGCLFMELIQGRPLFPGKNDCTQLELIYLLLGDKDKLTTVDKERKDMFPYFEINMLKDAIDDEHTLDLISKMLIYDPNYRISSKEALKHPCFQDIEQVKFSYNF
Assay [7] addresses Protein kinase 7 (PK7), Plasmodium falciparum 3D7 (PF3D7_0213400) (UniProt Q7YTF7). Briefly: inhibition of Plasmodium PK7 catalytic activity – biochemical, TCAMS antimalarial set, Kinase-Glo luminescence (AID 1159587). The conditions noted are these: recombinant PfPK7, Kinase-Glo ATP depletion luminescence. In general terms: Kinase-Glo reads ATP consumption through a luciferase reaction.

Assay [8] addresses Calcium-dependent protein kinase 4 (Plasmodium falciparum (isolate 3D7)) (UniProt Q8IBS5). Description: PfCDPK4 kinase inhibitors, biochemical, TCAMS library (AID 1159588; cut-off not given, nearly all actives have IC50 up to about 0.91 µM). The conditions noted are these: recombinant PfCDPK4, Kinase-Glo ATP depletion luminescence.

The results in this text go back to PubChem BioAssay.

Unmarked numbers belong to inactive results. For some assays here: Potency and affinity values are given separately. Active and inactive are the calls of the source. Unless noted, no rule for the calls is given here.

Usually inhibition stands for the change of the read-out against control, counted positive when it falls.

Protein kinase 7 (PK7), Plasmodium falciparum 3D7 (PF3D7_0213400), sequence (Q7YTF7 1-343): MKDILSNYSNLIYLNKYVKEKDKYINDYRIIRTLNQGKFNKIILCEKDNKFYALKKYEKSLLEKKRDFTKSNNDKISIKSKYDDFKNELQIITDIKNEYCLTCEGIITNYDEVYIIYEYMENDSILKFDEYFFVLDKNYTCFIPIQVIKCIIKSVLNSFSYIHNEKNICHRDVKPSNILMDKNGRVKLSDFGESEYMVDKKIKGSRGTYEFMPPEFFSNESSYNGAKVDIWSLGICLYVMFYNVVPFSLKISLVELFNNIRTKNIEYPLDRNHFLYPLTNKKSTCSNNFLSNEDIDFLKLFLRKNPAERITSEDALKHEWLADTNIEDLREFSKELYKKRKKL
Calcium-dependent protein kinase 1 (Plasmodium falciparum (isolate 3D7)), sequence (P62344 whole entry, looked up): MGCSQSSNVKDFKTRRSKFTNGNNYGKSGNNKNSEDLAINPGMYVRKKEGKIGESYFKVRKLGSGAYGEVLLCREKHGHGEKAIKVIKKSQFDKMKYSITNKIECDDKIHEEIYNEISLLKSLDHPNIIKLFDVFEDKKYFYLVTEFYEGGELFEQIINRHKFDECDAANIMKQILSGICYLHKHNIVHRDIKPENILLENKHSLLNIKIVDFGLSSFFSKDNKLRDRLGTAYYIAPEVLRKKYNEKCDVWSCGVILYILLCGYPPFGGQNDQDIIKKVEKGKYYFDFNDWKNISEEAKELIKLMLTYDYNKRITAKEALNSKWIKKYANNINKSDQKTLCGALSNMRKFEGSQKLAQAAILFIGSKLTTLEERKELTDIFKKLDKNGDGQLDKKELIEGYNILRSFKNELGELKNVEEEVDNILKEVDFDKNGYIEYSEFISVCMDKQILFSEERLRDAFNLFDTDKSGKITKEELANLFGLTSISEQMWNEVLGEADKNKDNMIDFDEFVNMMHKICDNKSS
Calcium-dependent protein kinase 4 (Plasmodium falciparum (isolate 3D7)), sequence (Q8IBS5 whole entry, looked up): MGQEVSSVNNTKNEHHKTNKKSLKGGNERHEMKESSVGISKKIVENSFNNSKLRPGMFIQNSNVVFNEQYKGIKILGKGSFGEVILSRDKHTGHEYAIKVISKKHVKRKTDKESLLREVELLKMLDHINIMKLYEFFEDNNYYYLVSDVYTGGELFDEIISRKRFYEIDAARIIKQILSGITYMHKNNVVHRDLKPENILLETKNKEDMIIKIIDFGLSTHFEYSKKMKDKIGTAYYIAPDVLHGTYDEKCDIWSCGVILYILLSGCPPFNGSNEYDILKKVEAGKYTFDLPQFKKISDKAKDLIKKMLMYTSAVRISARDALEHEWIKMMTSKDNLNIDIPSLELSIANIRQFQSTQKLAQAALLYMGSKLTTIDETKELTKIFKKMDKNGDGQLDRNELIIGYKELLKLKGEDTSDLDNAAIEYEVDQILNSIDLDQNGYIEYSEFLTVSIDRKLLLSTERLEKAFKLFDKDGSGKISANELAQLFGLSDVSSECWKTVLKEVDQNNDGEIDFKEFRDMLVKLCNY

With `Nc1nccc2ccc(-c3ccc4nccn4c3)cc12`, the growth inhibition is 100% (active) in assay [1] and 101% (active) in assay [4]. Further, the inhibition is 15% in assay [2] and -2% in assay [3]. The outcome in assay [5], in assay [6], in assay [7] and in assay [8] was inactive.

Turning to `COc1cc(F)c2ncc(F)c([C@@H](O)CN3CCC(NCc4cc5c(cn4)OCCO5)CC3)c2c1`, the growth inhibition was 88% (active) in assay [1] and 101% (active) in assay [4]. Besides, the inhibition in assay [2] is 1%; in assay [3] it was -1%. Further, the outcome in assay [5], in assay [6], in assay [7] and in assay [8] was inactive.

With `Cn1cncc1C(=O)Nc1cccc(-c2cccc(-c3nc4ccccc4[nH]3)c2)c1`, the figures for the growth inhibition in assay [1] and in assay [4] were 35% and 102% (active), respectively. For the same compound, the inhibition in assay [2] is 9%; in assay [3], 3%. Also, the outcome in assay [5], in assay [6], in assay [7] and in assay [8] was inactive.

In the case of `COc1cccc(NC(=O)Nc2ccc(-c3oc(C(=O)NCC(c4ccccc4)N(C)C)cc3-c3ccncc3)cc2)c1` (configuration not stated), the growth inhibition in assay [1] is 99% (active); in assay [4], 101% (active). Further, the inhibition in assay [2] was 6%; in assay [3] it was 2%. For the same compound, the result in assay [5], in assay [6], in assay [7] and in assay [8] was inactive.

Take `Cc1ccc(Nc2nc(C)cc(NC3CC3)n2)cc1`: the growth inhibition in assay [1] was 15%; in assay [4], 97% (active). Further, the inhibition is -4% in assay [2] and 5% in assay [3]. Further, the result in assay [5], in assay [6], in assay [7] and in assay [8] was inactive.

On to `O=C(Nc1cccc(-c2cccc(-c3nc4ccccc4[nH]3)c2)c1)c1cccnc1`, for which the growth inhibition was 14% in assay [1] and 95% (active) in assay [4]. The inhibition in assay [2] was 12%; in assay [3], -3%. Moreover, the result in assay [5], in assay [6], in assay [7] and in assay [8] was inactive.

For `Clc1ccc2nnc(-c3c(Cl)cccc3Cl)n2n1`, the values for the growth inhibition in assay [1] and in assay [4] were 60% (active) and 96% (active), respectively. The values for the inhibition in assay [2] and in assay [3] were 29% and -3%, respectively. The result in assay [5], in assay [6], in assay [7] and in assay [8] was inactive.

`CN1CCN(CC(=O)Nc2cccc(-c3cccc(-c4nc5ccc(C(F)(F)F)cc5[nH]4)c3)c2)CC1`: the figures for the growth inhibition in assay [1] and in assay [4] were 98% (active) and 101% (active), respectively. Also, the inhibition in assay [2] was 26%; in assay [3] it was 4%. Also, the outcome in assay [5], in assay [6], in assay [7] and in assay [8] was inactive.

Take `COc1cc2c(cc1C(F)(F)F)N(C(=O)Nc1cc(F)cc(-c3cncnc3)c1)CC2`: the growth inhibition in assay [1] is 52% (active); in assay [4] it was 97% (active). The inhibition was 15% in assay [2] and -5% in assay [3]. Also, the outcome in assay [5], in assay [6], in assay [7] and in assay [8] was inactive.

Turning to `CC(=O)Nc1nc(N)c2c(ccc3c2ccn3CC(C)C)n1`, the growth inhibition in assay [1] was 78% (active); in assay [4], 94% (active). For the same compound, the inhibition in assay [2] was 66% (active); in assay [3], -3%. Also, the result in assay [5], in assay [6], in assay [7] and in assay [8] was inactive.

With `NC(=O)C1CCN(Cc2ccc(-c3ccc(-c4nc5ccc(F)cc5[nH]4)cc3)cc2)CC1`, the growth inhibition is 100% (active) in assay [1] and 101% (active) in assay [4]. For the same compound, the inhibition was 12% in assay [2] and 7% in assay [3]. Also, the outcome in assay [5], in assay [6], in assay [7] and in assay [8] was inactive.

For the compound `CCc1c(CCNCCCCCCNC(C)(C)Cc2ccc3c(c2CC)OCO3)ccc(OC)c1OC`, the growth inhibition is 50% (active) in assay [1] and 101% (active) in assay [4]. Besides, the values for the inhibition in assay [2] and in assay [3] were 100% (active) and -1%, respectively. For the same compound, the outcome in assay [5], in assay [6], in assay [7] and in assay [8] was inactive.

Consider `CCCNC(=O)c1cncc(-c2ccc(CNC3Cc4ccccc4C3)cc2)c1`, for which the growth inhibition in assay [1] was 21%; in assay [4], 97% (active). Further, the inhibition in assay [2] was 9%; in assay [3] it was -8%. Moreover, the result in assay [5], in assay [6], in assay [7] and in assay [8] was inactive.

As for `NOCCCCOc1cc(Cl)c(Cl)cc1Cl`, the growth inhibition in assay [1] is 5%; in assay [4] it was 92% (active). Besides, the values for the inhibition in assay [2] and in assay [3] were 6% and -2%, respectively. The result in assay [5], in assay [6], in assay [7] and in assay [8] was inactive.

For `CN1CCN(c2cc(NC(=O)c3ccc(-c4ccc(Cl)cc4)cc3)ccc2Cl)CC1`, the results for the growth inhibition in assay [1] and in assay [4] were 33% and 99% (active), respectively. Also, the values for the inhibition in assay [2] and in assay [3] were 30% and -2%, respectively. Further, the outcome in assay [5], in assay [6], in assay [7] and in assay [8] was inactive.

Consider `COc1cc2c(cc1S(=O)(=O)c1ccc(OCc3ccc(Cl)cc3)cc1)CCN(Cc1ccc(NC(C)=O)s1)CC2`, for which the growth inhibition in assay [1] is -3%; in assay [4], 89% (active). Further, the inhibition in assay [2] is 3%; in assay [3] it was -2%. For the same compound, the result in assay [5], in assay [6], in assay [7] and in assay [8] was inactive.

For `COc1ccc(CCNC(=O)c2ccc(-n3cc(NC(=O)c4cccnc4)cn3)cc2)cc1OC`, the growth inhibition in assay [1] is 89% (active); in assay [4], 90% (active). For the same compound, the inhibition was 17% in assay [2] and 3% in assay [3]. The result in assay [5], in assay [6], in assay [7] and in assay [8] was inactive.

Take `O=C(Nc1cc(Oc2ccc(O)cc2)cc([N+](=O)[O-])c1)c1cc(-c2ccc(F)cc2)no1`: the growth inhibition in assay [1] is 37%; in assay [4], 88% (active). The values for the inhibition in assay [2] and in assay [3] were 61% (active) and 0%, respectively. Besides, the outcome in assay [5], in assay [6], in assay [7] and in assay [8] was inactive.

As to `CCCNCc1ccc(-c2ccc(CN(CCOC)C(=O)COc3ccccc3Cl)cc2)nc1`, the growth inhibition in assay [1] is 29%; in assay [4] it was 96% (active). Also, the inhibition in assay [2] was -1%; in assay [3], -2%. The result in assay [5], in assay [6], in assay [7] and in assay [8] was inactive.
